We go through 15 compounds from PubChem BioAssay (NCATS).

Records with an inconclusive call do not appear. Active and inactive are the calls of the source. Calls come from the whole dose curve; as a rule, active = well fitted inhibition curve with a large enough effect; inconclusive = small, poorly fitted or top-dose-only effect; inactive = flat fitted curve, though single readings scatter.

Common to all, as to experiment: qHTS profiling for inhibitors of Plasmodium falciparum proliferation (AID 504749); note: nearly all actives have a fitted effect of over 60% in size
Common to all, as to conditions: P. falciparum in erythrocytes, SYBR Green DNA, 72 h; series mostly up to 28.7 µM
(qHTS replaces the single test concentration by a dilution series.)

For assay [1], the system named is DIV17. An outline of the steps: (§1)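 SYBR Green fluorescence (ex 485 nm, em 535 nm) reports parasite DNA after 72 h compound exposure of infected red cells at 0.3% parasitemia, 2.5% hematocrit; signal normalized to 0.29 uM artemisinin and vehicle wells.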
Assay [2] relates to DIV30. An outline of the steps:
as §1

The subject of assay [3] is Dd2. An outline of the steps:
as §1

The subject of assay [4] is ECU. An outline of the steps: as §1
For assay [5], the system named is GB4. Put shortly:
as §1

The test system of assay [6] is HB3. An outline of the steps: as §1
Assay [7] concerns ICS. An outline of the steps: as §1
The test system of assay [8] is JCK. Put shortly: as §1
Assay [9] deals with N140. Put shortly:
as §1

The test system of assay [10] is P93_24. Put shortly:
as §1

For assay [11], the system named is P94_40. An outline of the steps: as §1
Assay [12] concerns PAD. An outline of the steps: as §1
Assay [13] deals with PC15. An outline of the steps:
as §1

Assay [14] has as its system PC26. An outline of the steps: as §1
For assay [15], the system named is SC27B. Put shortly: as §1
Assay [16] relates to TAB109. Put shortly: as §1
Assay [17] deals with TAB113. An outline of the steps:
as §1

The test system of assay [18] is TAB165. An outline of the steps:
as §1

The subject of assay [19] is FAB9. Put shortly:
as §1

The subject of assay [20] is PC49. Put shortly: as §1
Potency is the fitted concentration of half-maximal effect.

In the case of `CCN(CC)CCNc1ccc(CO)c2sc3ccccc3c(=O)c12`, the Potency was 2390 nM (active) in assay [1]; 9530 nM (active) in [2]; 2240 nM (active) in assay [3]; 708 nM (active) in [4]; 1200 nM (active) in assay [5]; 8910 nM (active) in assay [6]. Moreover, the Potency is 2000 nM (active) in assay [7]; 11200 nM (active) in assay [8]; 708 nM (active) in assay [9]; 891 nM (active) in assay [10]; 1580 nM (active) in assay [11]; 1000 nM (active) in assay [12]. For the same compound, the Potency in [13] was 3160 nM (active); in assay [14], 7570 nM (active); in assay [15], 1120 nM (active); in [16], 1580 nM (active); in [17], 1120 nM (active); in assay [18] it was 794 nM (active).

Take `NS(=O)(=O)Cc1noc2ccccc12`: the Potency entry in assay [1], in assay [2], in assay [3], in assay [4], in [19] and in assay [5] was “inactive” each time. Besides, the Potency result in assay [6], in [7], in assay [8], in [9], in assay [10] and in [11] was “inactive” in each case. Further, the Potency entry in [12], in assay [13], in assay [14], in assay [20], in [15] and in [16] was “inactive” each time. The Potency entry in assay [17] and in assay [18] was “inactive” each time.

For the compound `CC(=O)OC[C@H]1O[C@@H](n2ncc(=O)[nH]c2=O)[C@H](OC(C)=O)[C@@H]1OC(C)=O`, the Potency result in assay [1], in assay [2], in assay [3], in assay [4], in assay [19] and in assay [5] was “inactive” throughout. Besides, the Potency result in assay [6], in assay [7], in assay [8], in assay [9], in assay [10] and in [11] was “inactive” throughout. Moreover, the Potency result in [12], in assay [13], in [14], in assay [20], in assay [15] and in assay [16] was “inactive” in each case. Further, in assay [18], the Potency result is “inactive”.

For `C=CCN1CCc2nc(N)sc2CC1`, the Potency entry in assay [1], in [2], in assay [3], in assay [4], in assay [19] and in assay [5] was “inactive” each time. For the same compound, the Potency entry in assay [6], in assay [8], in assay [9], in assay [11], in assay [12] and in assay [13] was “inactive” throughout. The Potency entry in assay [14], in assay [20], in assay [15], in assay [16], in assay [17] and in [18] was “inactive” in each case.

`NC(N)=NCc1cccc(I)c1`: the Potency entry in [1], in [2], in assay [3], in assay [4], in assay [19] and in assay [5] was “inactive” in each case. The Potency result in assay [6], in [8], in assay [9], in assay [10], in [11] and in [12] was “inactive” in each case. Besides, the Potency entry in assay [13], in [14], in assay [20], in assay [15], in [16] and in assay [17] was “inactive” in each case. Further, in [18], the Potency entry is “inactive”.

For `CCCCCCCCNC(C)C(O)c1ccc(SC(C)C)cc1` (centres undefined), the Potency in assay [1] is 757 nM (active); in assay [2], 675 nM (active); in assay [3] it was 447 nM (active); in [4] it was 355 nM (active); in [19] it was 1410 nM (active); in assay [5], 536 nM (active). The Potency is 891 nM (active) in assay [6]; 89.1 nM (active) in assay [7]; 3160 nM (active) in [8]; 891 nM (active) in [10]; 447 nM (active) in assay [11]; 398 nM (active) in assay [12]. Besides, the Potency in assay [13] was 355 nM (active); in [14], 849 nM (active); in [20], 794 nM (active); in assay [15], 1120 nM (active); in assay [16], 1000 nM (active); in [17], 355 nM (active). For the same compound, the Potency in assay [18] is 794 nM (active).

In the case of `CCOC(=O)c1c(N)sc2c1CCN(Cc1ccccc1)C2`, the Potency was 7570 nM (active) in assay [1]; 13500 nM (active) in [2]; 7940 nM (active) in assay [3]; 7080 nM (active) in assay [4]; 4470 nM (active) in [19]; 4260 nM (active) in assay [5]. Besides, the Potency in [6] is 3550 nM (active); in assay [7] it was 5010 nM (active); in [8], 11200 nM (active); in assay [9], 12600 nM (active); in assay [10] it was 5010 nM (active); in [11] it was 5620 nM (active). Moreover, the Potency is 5360 nM (active) in [14]; 5010 nM (active) in [20]; 10000 nM (active) in assay [15]; 4470 nM (active) in assay [16]; 11200 nM (active) in assay [17]; 5010 nM (active) in [18].

With `CC1CCc2c(N3CCC(O)CC3)c(F)cc3c(=O)c(C(=O)O)cn1c23` (centres undefined), the Potency entry in assay [1], in [2], in assay [3], in [4], in [19] and in assay [6] was “inactive” in each case. For the same compound, the Potency result in [8], in [12], in assay [13], in assay [14] and in [20] was “inactive” each time.

As to `Cl/C(=C\n1cncn1)c1ccc(Cl)cc1Cl`, the Potency result in assay [1], in [2], in assay [3], in [4], in [19] and in assay [5] was “inactive” in each case. The Potency entry in assay [6], in assay [8], in [9], in assay [10], in [11] and in assay [12] was “inactive” each time. Further, the Potency entry in [13], in [14], in assay [20], in assay [15], in assay [16] and in assay [17] was “inactive” throughout. The Potency entry in [18] was “inactive”.

As to `OC1C(O)C(O)C(O)C(O)C1O` (centres undefined), the Potency result in assay [1], in assay [2], in assay [3], in assay [4], in assay [19] and in assay [5] was “inactive” each time. The Potency entry in [6], in assay [7], in [8], in assay [9], in assay [11] and in assay [12] was “inactive” each time. For the same compound, the Potency result in assay [13], in assay [14], in assay [20], in assay [15], in [16] and in assay [17] was “inactive” in each case. The Potency entry in [18] is “inactive”.

For `C#C[C@]1(O)CC[C@H]2[C@@H]3CCC4=CC(=O)CC[C@@H]4[C@H]3CC[C@@]21CC`, the Potency entry in assay [1], in [2], in assay [3], in assay [4], in assay [19] and in assay [5] was “inactive” in each case. In addition, the Potency result in [8], in assay [9], in [10], in [11], in assay [12] and in assay [13] was “inactive” throughout. For the same compound, the Potency result in assay [14], in assay [20], in [15], in assay [16], in assay [17] and in assay [18] was “inactive” throughout.

Turning to `O=C(Oc1cccc2cccnc12)c1ccccc1`, the Potency result in assay [1], in assay [2], in assay [3], in assay [4], in [19] and in assay [6] was “inactive” throughout. Further, the Potency result in [8], in assay [9], in [10], in assay [11], in assay [12] and in assay [13] was “inactive” throughout. Besides, the Potency entry in assay [20], in assay [15], in assay [16], in [17] and in assay [18] was “inactive” in each case.

As to `O=C(Nc1cccc(C2=NCCN2)c1)Nc1cccc(C2=NCCN2)c1`, the Potency in assay [1] is 4260 nM (active); in assay [2], 13500 nM (active); in assay [3], 891 nM (active); in assay [4], 3160 nM (active); in assay [5] it was 3790 nM (active); in [6], 10000 nM (active). Moreover, the Potency in [7] was 2240 nM (active); in [8], 5010 nM (active); in assay [9], 4470 nM (active); in assay [10] it was 1780 nM (active); in assay [11], 1120 nM (active); in assay [12], 3160 nM (active). The Potency is 3980 nM (active) in assay [13]; 8490 nM (active) in [14]; 5620 nM (active) in [20]; 2820 nM (active) in assay [16]; 7940 nM (active) in assay [17]; 2510 nM (active) in assay [18].

Regarding `NS(=O)(=O)c1ccc(Cl)c(S(N)(=O)=O)c1`, the Potency entry in assay [1], in [2], in assay [3], in [4], in assay [19] and in [5] was “inactive” in each case. The Potency result in [6], in assay [7], in [8], in [9], in assay [12] and in assay [13] was “inactive” in each case. Also, the Potency entry in assay [14], in assay [20], in assay [15], in assay [16], in assay [17] and in assay [18] was “inactive” in each case.

As to `Cc1cc(-c2ccccc2)nnc1NCCN1CCOCC1`, the Potency in [1] is 8490 nM (active). In addition, the Potency entry in assay [19], in assay [5], in assay [6], in [8], in assay [9] and in assay [10] was “inactive” throughout. Besides, the Potency result in assay [11], in assay [14], in assay [20], in assay [15], in [17] and in assay [18] was “inactive” each time.
